For 62 compounds, inhibition results are on record in PubChem BioAssay AID1445 (SRMLSC, 2008).

Hit rate of the full screen: of about 220,000 compounds, about 910 (0.41%) were called active. The entries come from a sample that favours actives as a whole. Entries with a potency or affinity are not part of this list. A number with no mark means an inactive call.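 Rule for the calls: active = primary inhibition above the hit cutoff, then over 50% inhibition at one or more dose response concentrations (cut at about 23% in these data, passing the limit was not always enough); inconclusive = conflicting primary data, or primary hits not chosen for dose response; inactive = low primary inhibition, or under 50% at every dose.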

Sequence of Aminopeptidase N (Plasmodium falciparum (isolate 3D7)) (O96935 whole entry, looked up): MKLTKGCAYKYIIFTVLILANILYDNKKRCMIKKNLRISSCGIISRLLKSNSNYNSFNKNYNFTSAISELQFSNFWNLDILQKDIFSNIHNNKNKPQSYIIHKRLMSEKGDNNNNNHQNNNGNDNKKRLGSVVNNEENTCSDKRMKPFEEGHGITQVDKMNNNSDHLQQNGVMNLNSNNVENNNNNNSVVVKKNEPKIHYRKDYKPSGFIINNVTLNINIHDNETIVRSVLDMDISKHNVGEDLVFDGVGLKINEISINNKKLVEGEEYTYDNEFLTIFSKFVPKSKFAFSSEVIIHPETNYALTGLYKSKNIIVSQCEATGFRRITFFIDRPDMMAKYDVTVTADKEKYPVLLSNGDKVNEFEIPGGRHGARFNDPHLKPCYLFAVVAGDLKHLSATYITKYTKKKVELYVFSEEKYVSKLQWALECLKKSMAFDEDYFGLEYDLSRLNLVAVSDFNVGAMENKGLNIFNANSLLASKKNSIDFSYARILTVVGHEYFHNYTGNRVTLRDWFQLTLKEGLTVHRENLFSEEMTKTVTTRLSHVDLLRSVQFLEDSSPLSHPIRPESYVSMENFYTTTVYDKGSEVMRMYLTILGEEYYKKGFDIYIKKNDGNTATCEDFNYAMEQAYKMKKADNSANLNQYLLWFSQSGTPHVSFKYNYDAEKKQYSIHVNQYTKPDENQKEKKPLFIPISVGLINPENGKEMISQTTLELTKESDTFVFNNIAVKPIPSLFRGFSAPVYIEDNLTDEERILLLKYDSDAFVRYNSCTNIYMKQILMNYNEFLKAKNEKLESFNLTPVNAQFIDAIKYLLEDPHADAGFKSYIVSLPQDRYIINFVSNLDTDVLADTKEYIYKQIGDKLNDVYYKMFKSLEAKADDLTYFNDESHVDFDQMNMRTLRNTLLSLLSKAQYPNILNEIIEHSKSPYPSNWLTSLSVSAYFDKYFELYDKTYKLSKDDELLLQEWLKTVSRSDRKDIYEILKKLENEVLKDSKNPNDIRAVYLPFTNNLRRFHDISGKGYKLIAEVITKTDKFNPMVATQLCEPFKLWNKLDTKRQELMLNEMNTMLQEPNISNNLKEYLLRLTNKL

This assay addresses Aminopeptidase N (Plasmodium falciparum (isolate 3D7)) (UniProt O96935). As to the kind of experiment: malaria alanyl aminopeptidase activity blockers – biochemical, fluorogenic H-Leu-NHMec substrate, 1536-well (AID 1445).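 Note: plate controls were DMSO full reaction for no effect and no enzyme background for full effect.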 The conditions noted are these: recombinant M1AAP, H-Leu-NHMec fluorogenic kinetic assay; at 30 µM, stronger effect = higher value unless noted.
Regarding `CCCCc1ccc(NC(=O)COc2ccc(C(=O)Nc3ccccc3C)cc2)cc1`, the inhibition is -2.91%.

With `CC(=O)c1cccc(NC(=O)N2CCCC2C(=O)Nc2cccc(C)c2)c1` (configuration not stated), the inhibition is 1.86%.

As to `CCC(C)(C)n1nnnc1C(c1ccc2ncccc2c1)N1CCN(c2ccc(O)cc2)CC1` (configuration not stated), the inhibition is 4.2%.

On to `FC(F)C(F)(F)C1=CC(c2cccs2)=NCCN1`, for which the inhibition was 6.95%.

For `Cc1ccc(N2NC(=O)/C(=C/c3ccc(-c4ccc(Cl)c(C(=O)O)c4)o3)C2=O)cc1`, the inhibition was 5.62%.

As to `Cc1nnc2sc(-c3ccccn3)nn12`, the inhibition was -1.47%.

Regarding `CCCOC(=O)Nc1nc2ccccc2o1`, the inhibition is -8.89%.

As to `CCOC(=O)NC(=O)/C(C=Nc1ccc(Cl)cc1)=C(\C)O`, the inhibition is 10.5%.

Take `O=C1N[C@@H](Cc2ccccc2)C(=O)N1CCN1CCOCC1`: the inhibition was -7.62%.

As for `Cc1ccc(S(=O)(=O)N(C)C)cc1NC(=O)COC(=O)c1sc2cc(Cl)ccc2c1Cl`, the inhibition is -0.59%.

As to `COC(=O)c1ccc(C)c(NS(=O)(=O)c2ccc3c(c2)OCCO3)c1`, the inhibition was 9.88%.

For `CS(=O)(=O)c1ccc2nnn(OCC(=O)Nc3ccc(Br)cc3Br)c2c1`, the inhibition is 1.15%.

For the compound `CCOc1cc(C2C3=C(CC(C)(C)CC3=O)OC3=C2C(=O)CC(C)(C)C3)cc([N+](=O)[O-])c1O`, the inhibition was 14.2%.

Regarding `Cc1ccc(S(=O)(=O)N(C)C)cc1NC(=O)c1sccc1Cl`, the inhibition was 0.57%.

As to `Cn1c(=O)c(C(=O)COC(=O)c2cc(-c3ccccc3)nc3ccccc23)c(N)n(Cc2ccccc2)c1=O`, the inhibition is 3.89%.

For the compound `CC(C)OCCCNC(=O)c1ccc2c(=O)n(Cc3ccc4c(c3)OCO4)c(=S)[nH]c2c1`, the inhibition was -0.14%.

As to `Cc1cc(SCC(=O)N2CCC(c3noc4ccc(F)cc34)CC2)nc2ccccc12`, the inhibition was 7.53%.

On to `O=C(COc1cccnc1[N+](=O)[O-])Nc1ccccc1Sc1ccccc1`, for which the inhibition is -2.34%.

For the compound `CC(=O)Nc1ccc(NC(=O)C2CCCN2C(=O)Nc2ccc(F)c([N+](=O)[O-])c2)cc1` (configuration not stated), the inhibition was 2.21%.

For `Cc1nn(Cc2ccccc2)c(Cl)c1/C=C1\NC(=S)NC1=O`, the inhibition is 4.75%.

In the case of `CCCNS(=O)(=O)c1ccc(OCC(=O)NCCC2=CCCCC2)cc1`, the inhibition is 7.1%.

Take `O=C(O)CSc1cc(NS(=O)(=O)c2cccc([N+](=O)[O-])c2)c2ccccc2c1O`: the inhibition is 19.8%.

For `O=C(O)c1ccc(-c2ccccn2)s1`, the inhibition is 0.37%.

Turning to `O=C(O)CCCC(=O)Nc1cc([N+](=O)[O-])ccc1O`, the inhibition is 7.33%.

Turning to `COc1ccc([N+](=O)[O-])cc1N(CC(O)CN1CCCC1)S(=O)(=O)c1ccc(C)cc1` (configuration not stated), the inhibition was 2.31%.

For `CC(=O)Nc1scc(C)c1-c1nc2ccccc2s1`, the inhibition was 2.48%.

On to `C=C1c2ccccc2NC(=O)N1c1ccc(C)cc1`, for which the inhibition is -1.9%.

Take `CCC(c1nnnn1Cc1ccco1)N(Cc1cc2cc(OC)ccc2[nH]c1=O)C1CCCCC1` (configuration not stated): the inhibition was 14.1%.

For `Cc1nc(CNC(=O)c2cc(COc3ccc(F)cc3Cl)on2)cs1`, the inhibition was 3.28%.

On to `c1coc(-c2nc3nc4ccccc4nc3n2CC2CCCO2)c1` (configuration not stated), for which the inhibition was 26% (active).

Turning to `Cc1ccc(S(=O)(=O)CCc2nnc(NC(=O)c3cccs3)s2)cc1`, the inhibition was -1.23%.

For `O=C1CCC(C(=O)OCc2ccccc2)N1` (configuration not stated), the inhibition is 2.24%.

Regarding `CC(C)NC(=O)CSc1nnc(-c2ccc(F)cc2)c2ccccc12`, the inhibition was 0.8%.

`CCC(C(=O)Nc1ccncc1)c1ccccc1` (configuration not stated): the inhibition is 2.45%.

Take `Cc1[nH][nH]c(=O)c1C(c1ccc(O)c([N+](=O)[O-])c1)c1c(C)[nH][nH]c1=O`: the inhibition was 14%.

For `CCn1c(CSc2nc3ccccc3s2)nnc1SCC(=O)c1ccc(O)cc1O`, the inhibition is 6.78%.

In the case of `O=C(c1ccc(COCC(F)(F)F)o1)N1CCCCCC1`, the inhibition is -0.95%.

For the compound `CC(=O)c1cccc(NC(=O)C2CC(=O)N(c3cccc(C)c3C)C2)c1` (configuration not stated), the inhibition is -2.91%.

As for `CC(C(=O)O)N1C(=O)/C(=C/C=C/c2ccco2)SC1=S` (configuration not stated), the inhibition was 10.5%.

As for `Cc1ccc(NS(=O)(=O)c2ccc(NS(=O)(=O)c3cccs3)cc2)cc1`, the inhibition is -3.61%.

Consider `COc1ccccc1NC(=O)Nc1ccccc1N1CCOCC1`, for which the inhibition was 3.89%.

`O=c1cc(C23CC4CC(CC(C4)C2)C3)[nH][nH]1`: the inhibition is -6.62%.

Take `Cc1cc(C)n(-c2ccc(C(=O)OCC(=O)Nc3ccc(S(=O)(=O)N4CCOCC4)cc3)cc2)n1`: the inhibition is -7.49%.

Consider `O=C(Nc1cccs1)Nc1ccc(Br)cc1F`, for which the inhibition was 5.12%.

Take `O=C(COc1cccc2cccnc12)N/N=C/c1ccccc1O`: the inhibition was -2.77%.

In the case of `O=c1sc(/C=N/Nc2ccccc2)c(Cl)n1Cc1ccccc1`, the inhibition is -3.08%.

Consider `C=CCn1c(=N)c(C(=O)NCCCOC)cc2c(=O)n3ccccc3nc21`, for which the inhibition is 13.6%.

Turning to `CC(C)Oc1ccc(C(CC(=O)O)NC(=O)C2CCCCC2)cc1` (configuration not stated), the inhibition is -1.13%.

As to `CC(=O)NNC(=S)NCCc1ccccc1`, the inhibition was 6.55%.

As for `COc1ccc2nc(SCC(=O)N3CCCCCC3)c(C#N)cc2c1`, the inhibition is 6.08%.

`CCCc1cc(=O)oc2cc(OCC(=O)N(C)C)c(Cl)cc12`: the inhibition was -0.86%.

On to `O=c1oc2c(CN3CCCCC3)c(O)ccc2c2c1CCCCC2`, for which the inhibition was 42.2% (active).

For `Cc1cc(C)n(-c2nc3c(c(=O)[nH]c(=O)n3C)n2Cc2cccc(Br)c2)n1`, the inhibition is 6.71%.

Take `CC(C)C[C@H](NC(=O)c1nc[nH]c1C(=O)N[C@@H](CC(C)C)C(=O)OC(C)(C)C)C(=O)OC(C)(C)C`: the inhibition is -5.44%.

Consider `CCC/C(O)=C1\C(=O)CCCC1=NCCc1ccc(OCC)c(OCC)c1`, for which the inhibition was 5.18%.

As for `CC(C)(C)c1ccc(C(=O)NNC(=O)c2ccc(Cl)cc2)cc1`, the inhibition is 0.45%.

In the case of `COC(CNC(=O)C1CCCCC1C(=O)O)OC` (configuration not stated), the inhibition was -2.33%.

Take `O=C(CCNC(=O)c1ccccc1Cl)Nc1ccc(S(=O)(=O)Nc2ncccn2)cc1`: the inhibition is -2.53%.

Turning to `O=S(=O)(Nc1cccnc1)c1cccc(Cl)c1`, the inhibition was -0.41%.

With `O=C(Nn1c(C2CCCCC2)nc2ccccc2c1=O)c1ccc([N+](=O)[O-])cc1`, the inhibition was 2.98%.

Turning to `O=C(O)c1cc(-c2ccc(/C=N/Nc3ccc(Cl)cc3)o2)ccc1Cl`, the inhibition was 16.9%.

Regarding `O=C(Cn1cnc([N+](=O)[O-])n1)N/N=C/c1ccc(O)cc1O`, the inhibition is 2.52%.

What is called inhibition is the change of the read-out against control, counted positive when it falls.
